Data as given in the supplement of paper PMC10338343.
± gives the standard deviation.

test system: MILI (PIWIL2) piRISC loaded with piRNA #1 (26 nt); test: pre-steady-state target cleavage rate (min^-1); guide: piRNA #1 5'p-UGAGGUAGUAGGUUGUAUAGUAUCCA; MIWI and MILI are mouse PIWI proteins and EfPiwi is from a freshwater sponge; tags in brackets are library labels; higher = faster piRNA-guided slicing of the target; conditions: auxiliary factor: 500 nM mouse GTSF1
Method in brief: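 A transcribed, DNA-blocked target RNA library (0.1 nM) and 1 nM active affinity-purified piRISC bearing one synthetic guide were incubated in HEPES–potassium acetate buffer at 33 °C for 0–8 or 0–960 min, either with or without 500 nM GTSF1 partner protein. Uncleaved targets were sequenced, normalised to depth and to weakly complementary targets, and pooled over three trials, with k3 capped at 0.0001 min^-1. The pre-steady-state cleavage rate was derived with a burst-and-steady-state fit.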

Row | Sequence | pre-steady-state target cleavage rate
1 | GGAGACCUAUGAAAACAAGCUACUACCUCA | 0.00917 ± 0.0021
2 | GGAGACCUAUCUAUACAACCUACUACCAUCA | 0.123 ± 0.016
3 | GGAGACCUAUCUAUACAACCAUACUACCUCA | 0.0049 ± 0.0031
4 | GGAGACCUAUGAUAUGUACCUACAACCUGA | < 0.0001
5 | GGAGACCUAACUAAACAACCUAGUACCUCA | 0.0123 ± 0.0073
6 | GGAGACCUUACUAUACUAGCUACUACCUCA | 0.171 ± 0.012
7 | GGAGACCUUACUAUACAAGCUAGUACCUCA | 0.138 ± 0.02
8 | GGAGACCUAUGAUUAACAACCUACUACCUCA | 0.00416 ± 0.0022
9 | GGAGACCAUACUAUACAAGCUACUACCACA | 0.32 ± 0.02
10 | GGAGACCUUAGUAUAGAACCUACUACCUCA | 0.0876 ± 0.013
11 | GGAGACGAUACUUUACAACCUUCUACCUCA | 0.00805 ± 0.0018
12 | GGAGACGAUAGUAUUCAACCUACUACCUCA | 0.156 ± 0.012
13 | GGAGACCUAUGAAUACAACGUACUACCACA | 0.00353 ± 0.0029
14 | GGAGAGGAUACUAUACAACCUACAACCACA | 0.00451 ± 0.0037
15 | GGAGACCAUACUAUAGAACCUACUUCCUCA | 0.0428 ± 0.013
16 | GGAGACCUUACUAUACAACCUACAUCCUCA | 0.0472 ± 0.0095
17 | GGAGUGGAAACUAUACAAGCUACUACCUCA | 0.257 ± 0.021
18 | GGAGUGGAUAGUAUAGAACCUACUACCUCA | 0.146 ± 0.013
19 | GGAGAGGAUACUAUACAAGGAACUACCUCA | 0.00442 ± 0.002
20 | GGAGACCUUAGUAUACAACCUAGUACCUCA | 0.0225 ± 0.0077

Row | Sequence | pre-steady-state target cleavage rate
21 | GGAGAGGAUUCUAAACAACCUACUACCUCA | 0.149 ± 0.01
22 | GGAGACCUAACUAUAGUACCUACUACCUCA | 0.122 ± 0.022
23 | GGAGACCUAUGAUAUGUUGCUACUGACCUCA | < 0.0001
24 | GGAGACCUAUGAUUUCAAGCUACUACCUCA | 0.00713 ± 0.0026
25 | GGAGACCUAACUAGUACAACCUACUACCUCA | 0.0828 ± 0.019
26 | GGAGACCUAUGUAUACAACCUACAACCUCA | 0.0609 ± 0.0082
27 | GGAGACGAUACUAUACAACACUACUACCUCA | 0.00963 ± 0.0034
28 | GGAGACCUAUGUAUACAAGGUACUACCUCA | 0.0261 ± 0.0047
29 | GGAGACCUAUGAUUACAACCUACCUACCUCA | 0.00646 ± 0.0028
30 | GGAGACCUAACAUAUACAACCUACUACCUCA | 0.026 ± 0.012
31 | GGAGACCUAUUUAUACAACCUACUACCUCA | 0.0657 ± 0.02
32 | GGAGACCUAUGAUAUGUUGCUAGAUCCUCA | < 0.0001
33 | GGAGACCUUACUAUACAACCUACUACUCUCA | 0.242 ± 0.025
34 | GGAGACCUAUCUAAACAAGCUACUACCUCA | 0.176 ± 0.019
35 | GGAGACGAUACUAUACAACCUAAUACCUCA | 0.103 ± 0.015
36 | GGAGACCUUACUAAACAACCUACUACCACA | 0.128 ± 0.017
37 | GGAGACCUAACUAACAACCUACUACCUCA | 0.0182 ± 0.0067
38 | GGAGACCUAUGAUAACAACCUUCUACCUCA | 0.0024 ± 0.0021
39 | GGAGACCUAUGAAUACAACCUACUACCUACA | 0.00696 ± 0.0027
40 | GGAGACCUAACUAUACAAGGUACUACCUCA | 0.0664 ± 0.012
